The entries come from a sample that favours hits as a whole.
G9a inh: inhibitors of human histone lysine methyltransferase G9a | Potency, µM (doses to about 102 µM), for inactives: top-dose activity, negative = inhibition, actives largely listed as inhibitors | Q96KQ7 | G9a H3K9 monomethylation, AlphaScreen, 2 h | actives 8.8% (n = 350,000); note: % is set by controls: 0 for no effect and ±100 for the full control effect; nearly all actives have a fitted effect of over 75% in size
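Compounds were preincubated with 20 nM G9a for 15 min, after which biotinylated H3K9 peptide (500 nM) and SAM (20 uM) started a 2 h room-temperature reaction. Monomethylated product was quantified by antibody-based AlphaScreen chemiluminescence.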
VDR inh: blocks the human vitamin D receptor; VDR-SRC2-3 peptide fluorescence polarization, 2 h; actives 0.93% (n = 400,000); Potency, µM, for inactives: max response, negative = inhibition, hits mostly inhibitors; P11473; note: % is set by controls: 0 for no effect and ±100 for the full control effect
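Fluorescence polarization assay of small-molecule disruption of VDR binding to coregulator peptide SRC2-3. Compounds and controls pin-transferred, then read after 2 h incubation at ambient room temperature.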
GRP78 ERSR act: inducers of ER stress response in human glioma cells | U87-MG GRP78 promoter luciferase reporter, 16 h | Potency, µM, for the others: at the highest dose activation, hits mostly activators | actives 0.02% (n = 420,000); note: series mostly up to about 76 µM; % of control where 0% means no effect; nearly all actives have a fitted effect of over 35% in size
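ERSR induction read as luciferase luminescence (Bright-Glo, 10 min at room temperature) in stably transfected human U87-MG glioma cells exposed to compounds for 16 h, using GRP78 as sensor.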
12-LOX inh: inhibitors of human 12S-lipoxygenase ALOX12; P18054; purified 12hLO, xylenol orange hydroperoxide absorbance; Potency, µM (doses to about 108 µM), for the others: top-dose activity change, negative = inhibition, hits mostly inhibitors; actives 1.1% (n = 580,000); AID 1671190; note: % is set by controls: 0 for no effect and ±100 for the full control effect
Target sequence (P18054 whole entry, looked up): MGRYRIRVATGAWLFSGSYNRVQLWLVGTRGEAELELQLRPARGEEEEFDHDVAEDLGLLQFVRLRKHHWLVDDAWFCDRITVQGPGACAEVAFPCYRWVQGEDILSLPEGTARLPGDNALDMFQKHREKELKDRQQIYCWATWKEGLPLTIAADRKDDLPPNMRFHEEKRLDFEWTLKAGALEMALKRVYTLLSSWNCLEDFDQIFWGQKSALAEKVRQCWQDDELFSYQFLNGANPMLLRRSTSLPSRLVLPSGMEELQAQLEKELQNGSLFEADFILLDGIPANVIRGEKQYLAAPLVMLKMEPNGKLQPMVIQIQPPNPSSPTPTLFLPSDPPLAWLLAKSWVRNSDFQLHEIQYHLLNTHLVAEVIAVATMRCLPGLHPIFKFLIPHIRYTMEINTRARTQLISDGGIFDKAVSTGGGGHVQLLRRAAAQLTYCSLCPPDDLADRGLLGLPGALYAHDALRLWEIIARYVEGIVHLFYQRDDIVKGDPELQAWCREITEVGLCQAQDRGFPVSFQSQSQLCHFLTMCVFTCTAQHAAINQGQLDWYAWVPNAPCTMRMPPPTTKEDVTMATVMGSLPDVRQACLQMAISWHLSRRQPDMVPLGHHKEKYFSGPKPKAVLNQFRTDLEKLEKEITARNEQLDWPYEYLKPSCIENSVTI
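Hydroperoxide product was detected by ferrous iron/xylenol orange as the 573 to 405 nm absorbance ratio. Arachidonic acid at 40 uM (final) was turned over for 30 min at room temperature by 150 nM human 12hLO, pH 7.0 Hepes buffer, after 15 min compound preincubation.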
Sfp PPTase inh: inhibitors of Bacillus subtilis Sfp phosphopantetheinyl transferase. Q9F4F7. Biochemical Sfp PPTase activity, qHTS. Potency, µM, without a hit: largest response in the series, negative = inhibition, actives largely listed as inhibitors. actives 3.5% (n = 310,000);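 note: the enzyme is Sfp with the accession as filed and its product quenches rhodamine fluorescence; 0% = enzyme reaction without inhibitor and -100% = no enzyme wells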
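Buffer: 50 mM Hepes-Na pH 7.6, 10 mM MgCl2, 0.01% Nonidet P-40, 0.01% BSA. Enzyme 15 nM, pre-exposed to compound 15 min; substrates then added and fluorescence change tracked over 30 min.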
* hit, by the source's call; ? = inconclusive; . = no result given; ! = not confirmed by another sample; [ ] = remark or other dose. Calls come from the whole dose curve; as a rule, active = well fitted curve in the direction sought with a large enough effect; inconclusive = small, poorly fitted or top-dose-only effect, or another doubt; inactive = no such curve, though single readings can be large; an effect the other way counts as inactive or inconclusive. Potency is the fitted concentration of half-maximal effect.

SMILES	G9a inh	VDR inh	GRP78 ERSR act	12-LOX inh	Sfp PPTase inh
Cc1ccc(C(=O)N2CCc3nc(C(C)C)nc(-c4ccc(O)cc4)c3CC2)cc1	.	.	.	-7.8%	.
COc1ccccc1C(=O)NC(CCSC)C(=O)NCCCSc1ccccc1 (configuration not stated)	56.2µM*	-8.0%	-2.9%	?	.
N#C/C(=C\c1ccccc1)C(=O)Nc1ccccn1	2.0%	-5.6%	-0.7%	64.8%	3.6%
Cc1cc(C)c(S(=O)(=O)NCC23C=CC(O2)C2C(=O)N(c4ccccc4)C(=O)C23)c(C)c1 (configuration not stated)	-14.8%[0.501 µM]	?	-2.9%	-4.2%	28.2µM*
Brc1ccccc1/C=N/Nc1nncc2ccccc12	.	.	.	-4.4%	.
CCC(CC)c1nnc(NC(=O)C2CC(=O)N(CCc3ccc(OC)c(OC)c3)C2)s1 (configuration not stated)	-5.4%	-0.4%	-5.7%	-3.7%	.
NC(=O)c1cccc2c1-c1ccccc1/C2=N/NC(N)=S	44.7µM*	-4.2%	-2.8%	?	-19.8%
COCCn1c(C)cc(C2=NNC(=Nc3ccc(Cl)cc3Cl)SC2)c1C	?	2.2%	-0.9%	?	56.2µM*
COC(=O)c1ccccc1NC(=O)CN1CCN(c2ccccn2)CC1	3.0%	8.4%	-5.2%	0.0%	19.7%
O=S(=O)(c1ccc(NC(=S)N2CCN(c3ccc(O)cc3)CC2)cc1)N1CCOCC1	20µM*	0.2%	-2.5%	-15.9%	-17.8%
COC(=O)c1c(NC(=O)CCC(=O)O)sc2c1CCCCC2	?	-11.0%	-0.8%	-27.4%	-0.4%
CC(=O)Nc1ccc(SCC(=O)c2ccc(Br)s2)cc1	22.4µM*	?	9.1%	?	50.1µM*
CCN(CC)c1ccc(/C=C2/SC(=O)N(C(C)C)C2=O)o1	7.08µM*	31.6µM*	-9.8%	44.7µM*	3.16µM*
C=CCc1cc(Cl)ccc1OCCOCCN(C)C	7.94µM*	-2.5%	-6.3%	?	-22.6%
CCOC1=C/C(=C/c2c(N)n3nc(-c4ccccc4)sc3nc2=O)C=CC1=O	39.8µM*	26.5%	0.0%	?	-22.3%
O=C(O)/C=C/C(=O)Nc1ccc2c(c1)C(=O)c1ccccc1C2=O	44.7µM*	-20.6%	2.7%	6.0%	-6.2%
c1ccc(-c2csc3nc(CN4CCCCC4)nc(Nc4cn[nH]c4)c23)cc1	.	.	.	1.1%	.
NCCS(=O)O	18.9µM*!	-1.1%	-4.7%	-10.9%	-15.8%
Cc1c2cnn(CC(=O)Nc3c(F)c(F)cc(F)c3F)c(=O)c2c(C)n1Cc1ccccc1F	?	17.0%	-2.6%	20µM*	-9.6%
S=c1[nH]nc(COc2ccc(Cl)cc2)n1C1CCCCC1	?	-7.3%	1.2%	?	16.0%
NC(=O)CCCSc1nc2ccccc2[nH]1	5.5%	-2.6%	0.1%	1.0%	11.1%
CCN1CCN(c2ccc(S(=O)(=O)N3CCCCC3)cc2NC(=O)Cc2ccccc2F)CC1	?	10.5%	-5.3%	-11.6%	.
Clc1ccc(-c2csc(=Nc3cccnc3)n2CCCn2ccnc2)cc1Cl	11.2µM*	-8.9%	-3.6%	-5.4%	-7.6%
COc1cc(C(=O)OCC(=O)c2ccccc2)ccc1OCc1ccc(Cl)cc1	.	.	.	7.1%	.
O=C(O)CCCNC(=O)c1cccc(C(=O)NCCCC(=O)O)n1	20µM*	-17.3%	-2.4%	-5.7%	-2.3%
SMILES	G9a inh	VDR inh	GRP78 ERSR act	12-LOX inh	Sfp PPTase inh
COc1cc(CO)cc(Br)c1OCC(=O)O	50.1µM*	-17.1%	-1.2%	?	-2.6%
O=C(CCNC(=O)c1ccc([N+](=O)[O-])cc1)NCC1COc2ccccc2O1 (configuration not stated)	50.1µM*	-1.6%	-1.4%	-2.2%	.
COc1ccc(-n2c(COc3cccc(C)c3)n[nH]c2=S)cc1	16.9%[0.501 µM]	1.3%	-1.6%	8.91µM*	12.6%
COc1cc2sc3cc(NCCCN4CCOCC4)ccc3c(=O)c2cc1OC	.	-10.5%	7.0%	-0.6%	.
Cc1ccc(C(=O)N2CCC3(CC2)NC(=O)c2ccccc2O3)cc1	.	.	.	41.1%[176 µM]	.
COc1ccc(C2NCCc3c2[nH]c2ccccc32)cc1CSc1nc2ccccc2s1 (configuration not stated)	8.91µM*	4.5%	-11.1%	31.6µM*	44.7µM*
CC(=O)c1ccc(N2CCN(C(=O)c3ccc(Cn4cncn4)cc3)CC2)cc1	.	.	.	3.3%	.
COC1CN(c2cccc(F)c2)C12CCN(C(=O)NC1CCCCC1)CC2 (configuration not stated)	.	.	.	3.5%	.
Cc1nn(-c2cccc(Cl)c2)c2c1C(c1cccnc1)C(C#N)=C(N)O2 (configuration not stated)	44.7µM*	?	-0.8%	-6.5%	-3.6%
Cc1ccc(-n2nc(N3CCN(C(=O)Nc4ccccc4C)CC3)ccc2=O)cc1C	.	.	.	1.1%	.
CO/N=C(\c1nonc1N)N1CCN(c2ccc(Cl)cc2[N+](=O)[O-])CC1	35.5µM*	-2.0%	-3.9%	12.2%	-14.8%
CCOC(=O)CSc1nc2ccccc2n2cnnc12	?	-2.1%	-2.8%	?	56.2µM*
O=[N+]([O-])c1ccc(/C=N/Nc2cccc(Cl)c2)cc1	.	.	.	3.16µM*	.
COC(=O)CN1CCN(c2nc3c(c(=O)[nH]c(=O)n3C)n2Cc2ccc(Cl)cc2)CC1	.	.	.	19.4%	.
O=C(O)/C=C/C(=O)Nc1ccc2nccnc2c1	50.1µM*	-13.7%	4.1%	-12.8%	1.4%
CC(=O)Nc1ccccc1	0.4%[2.33 µM]	4.4%	-0.9%	-9.2%	-7.6%
Cc1[nH]n(-c2ccccc2)c(=O)c1N=Nc1ccccc1C(=O)O	?	-11.8%	6.4%	10.1%	-15.2%
COc1ccc(/C=C/C(=O)c2ccc(OC)cc2OC)c(OC)c1	-8.8%[59 µM]	-1.6%	1.8%	2.7%	-15.7%
O=C(NCCc1ccc(Cl)cc1)c1nc(-c2ccc(Cl)nc2)c2ccccn12	.	.	.	1.2%[6.33 µM]	.
O=C(c1csc(-c2ccsc2)n1)N1CCCC1c1ccccc1 (configuration not stated)	.	.	.	-2.6%	.
Cc1cc(NC(=O)CSc2nnc(Cc3cccn3C)n2CCc2ccccc2)no1	6.1%	5.4%	-3.6%	?	-10.8%
Cc1ccc(OCC(=O)N(C)CC(=O)NCc2ccco2)c(Br)c1	56.2µM*	-9.4%	1.8%	?	.
O=C(Cc1cccc(C(F)(F)F)c1)NCCc1ccccn1	.	.	.	-1.0%	.
O=[N+]([O-])c1ccc(O)c(/C=N/Nc2ccccc2Cl)c1	6.31µM*	11.0%	4.5%	?	8.4%
COc1ccc(CN(C(=O)c2cc(=O)c3cc(Cl)ccc3o2)C2CCS(=O)(=O)C2)cc1 (configuration not stated)	.	.	.	-29.7%	.

Compound activity (PubChem)
